Screens from PubChem.
This is a sample that favours compounds with a hit; in the whole collection about 3.6% have one here.
BoNT F protease: blocks Botulinum neurotoxin F light chain protease; inhibition, % at 10 µM; hit rate 0.22% among 360,000; AID 588497; Multiplex microsphere protease cleavage assay, flow cytometry; in the data active = inhibition above about 35%, passing the limit was not always enough; inconclusive = no clear call, values can overlap the other calls; note: plate controls were buffer without enzyme for full effect and enzyme alone for no effect
MazF activator: activators of E. coli MazEF toxin-antitoxin RNase; P0AE70; FAM/BHQ RNA-DNA oligo cleavage fluorescence, 5 h; activation, % at 20 µM; hit rate 0.32% among 350,000; AID 504720; in the data active = activation above about 50%
Anthrax LF prot: anthrax lethal factor protease inhibition | P15917 | multiplex microsphere protease cleavage assay, LF | inhibition, % at 10 µM | hit rate 0.12% among 360,000; note: plate controls were buffer without enzyme for full effect and enzyme alone for no effect
Target sequence (P15917 whole entry, looked up): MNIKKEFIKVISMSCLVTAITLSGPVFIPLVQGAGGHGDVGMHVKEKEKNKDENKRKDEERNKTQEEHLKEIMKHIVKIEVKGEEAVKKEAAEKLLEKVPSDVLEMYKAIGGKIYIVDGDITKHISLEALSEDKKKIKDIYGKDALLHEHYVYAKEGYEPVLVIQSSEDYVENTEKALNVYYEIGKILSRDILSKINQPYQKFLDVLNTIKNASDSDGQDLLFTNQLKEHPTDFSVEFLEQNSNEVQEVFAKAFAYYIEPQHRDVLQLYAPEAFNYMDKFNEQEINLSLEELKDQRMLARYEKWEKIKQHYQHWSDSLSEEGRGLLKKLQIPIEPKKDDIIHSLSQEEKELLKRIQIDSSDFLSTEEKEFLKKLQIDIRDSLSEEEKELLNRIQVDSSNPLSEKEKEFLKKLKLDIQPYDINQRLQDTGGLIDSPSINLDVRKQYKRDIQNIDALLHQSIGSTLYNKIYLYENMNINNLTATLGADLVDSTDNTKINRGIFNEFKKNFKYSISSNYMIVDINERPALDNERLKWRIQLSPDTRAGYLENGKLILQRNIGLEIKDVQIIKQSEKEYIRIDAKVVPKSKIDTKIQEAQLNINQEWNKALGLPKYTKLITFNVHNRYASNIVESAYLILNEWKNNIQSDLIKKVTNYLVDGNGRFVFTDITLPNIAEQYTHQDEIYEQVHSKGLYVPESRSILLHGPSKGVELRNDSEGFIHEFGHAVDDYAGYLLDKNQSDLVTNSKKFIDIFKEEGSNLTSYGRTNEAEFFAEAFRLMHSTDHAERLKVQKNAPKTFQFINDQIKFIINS
Bead autofluor: flagged as autofluorescent in microsphere protease counterscreen | hit rate 3.1% among 360,000 | fluorescence intensity (concentration not given with the values) | compound autofluorescence counterscreen, microsphere flow cytometry; active compounds read high; in the data active = fluorescence intensity above about 16000; inconclusive = no clear call, values can overlap the other calls
BoNT A protease: inhibitors of Botulinum neurotoxin A light chain protease | multiplex microsphere protease substrate cleavage, flow cytometry | inhibition, % at 10 µM | hit rate 0.17% among 360,000; note: plate controls were buffer without enzyme for full effect and enzyme alone for no effect
Starred values were filed as active, the others as inactive; ? = inconclusive; . = no result shown. Cut-off read from the data, not from the text of the source, unless noted: active = inhibition above about 30%; inconclusive = no clear call, values can overlap the other calls; inactive = below that.

SMILES	BoNT F protease	MazF activator	Anthrax LF prot	Bead autofluor	BoNT A protease
O=C(CSC(=S)N1CCCCC1)Nc1nc(-c2ccccc2)c(-c2ccccc2)o1	2.4	2.5	-9.8	21247*	1.3
CCOC(=O)c1cccc(NS(=O)(=O)c2c(C)[nH]c(=O)[nH]c2=O)c1	0.7	-1.6	-9.9	19045*	1.4
COc1ccc(CCC(=O)Nc2cccc(S(=O)(=O)N3CCCC3)c2)cc1OC	-1.8	2.4	-4.0	3949	0.7
Cc1cnn(CCC(=O)NNC(=S)Nc2ccc(F)cc2)c1	.	-7.2	.	.	.
COc1ccc(CC(=O)NC2CCN(Cc3nnnn3C(C)(C)C)CC2)cc1OC	-6.5	-0.1	-3.4	20961*	?
COc1cccc(NS(=O)(=O)c2ccc(S(=O)(=O)N3CCOCC3)cc2)c1	-6.3	2.2	-2.1	17066*	-2.7
O=C(CN1C(=O)NC2(CCCCCCC2)C1=O)Nc1ccc(Br)cc1Br	3.0	-5.7	-9.1	3857	-0.1
CCOC(=O)c1ccc(N2C(=O)CC(N3CCCC(C)C3)C2=O)cc1 (stereo not given)	-7.9	-1.1	-1.0	25079*	-4.9
CCCC(C(=O)NC1CCCC1)N(C(=O)Cn1nnc(-c2ccc(C)o2)n1)C1CCCC1 (stereo not given)	-5.5	1.3	-0.7	25114*	-4.4
O=C(O)c1ccc(CSc2nnc(Cc3ccccc3)o2)cc1	-2.3	9.1	-4.9	16912*	-2.7
CSCc1c(C(=O)Nc2ccccc2N2CCOCC2)oc2ccccc12	-0.5	-16.0	-1.3	6476	1.7
CC1=C(C(=O)Nc2ccc(C)cc2C)C(c2ccc([N+](=O)[O-])cc2)n2ncnc2N1 (stereo not given)	-6.0	12.6	0.1	3582	-0.1
CCOC(=O)N1CCN(C(=S)NCCOC)CC1	5.6	-3.5	-2.9	18608*	4.0
CNC(=O)COC(=O)c1[nH]c(C)c(C(C)=O)c1C	-1.1	2.1	-1.7	16399*	?
COc1ccccc1CNC(=O)CN1C(=O)NC2(CCCc3ccccc32)C1=O (stereo not given)	4.2	-4.6	3.8	8565	2.9
CCCCn1c(O)c(C(C)=NCc2cccnc2)c(=O)[nH]c1=O	.	-4.0	.	.	.
COc1cccc(NC(=O)C2CCN(S(=O)(=O)c3ccc4c(c3)OCCO4)CC2)c1	-2.6	8.6	-8.3	22969*	-0.4
Fc1cccc(C2NC(=S)NC3=C2N2CCC3CC2)c1 (stereo not given)	-3.2	1.2	-3.9	17015*	-2.3
O=C(NCc1ccccn1)C1CCN(C2CCN(Cc3cccc(F)c3)CC2)CC1	-2.6	-18.5	-4.0	7280	-1.2
O=C(NC1CCCCCC1)C1C2C=CC3(CN(Cc4cccnc4)C(=O)C13)O2 (stereo not given)	1.6	12.7	-4.7	6194	0.2
Cc1ccc(C(=O)N/C(=C\c2cccs2)C(=O)NCCCN2CCOCC2)cc1	-0.1	-16.8	7.8	3116	1.1
OCCN(Cc1ccccc1)Cc1ccccc1Cl	-0.8	-6.2	-2.8	23592*	?
CCCC(=O)Nc1c2c(nn1-c1ccc(C)cc1)CS(=O)(=O)C2	-2.5	2.4	-2.5	2973	0.5
COc1ccc(-c2nnc(N)s2)cc1	-4.9	1.8	-5.6	23923*	-0.9
Cc1cc(C)cc(NC(=O)CSCc2cc(=O)n3ccsc3n2)c1	4.4	6.4	-0.2	5466	0.5
SMILES	BoNT F protease	MazF activator	Anthrax LF prot	Bead autofluor	BoNT A protease
CC(C)(O)C#Cc1ccc(CNC[C@H]2O[C@@H](n3cnc(C(N)=O)n3)[C@H](O)[C@@H]2O)s1	4.8	3.2	-3.4	3522	0.0
O=C1C=C(c2c(O)ccc3ccccc23)c2ccccc2C1=O	28.7	79.9*	-10.1	4403	1.3
O=C(NC[C@@H]1CCCO1)c1cccc2c1C(=O)c1ccc(N3CCOCC3)cc1S2(=O)=O	0.6	-29.6	-1.7	3924	-0.2
O=C(NCc1ccccn1)[C@@H]1CCCN1C(=O)[C@@H]1CCCN1C(=O)c1cccc(Cl)c1	-2.0	.	-1.2	5635	0.5
COc1ccc(Cl)cc1C(=O)O/N=C(\N)c1ccccn1	?	4.5	32.6*	3904	-1.9
O=C(NCCCN1CCOCC1)c1ccc(NC(=O)C2COc3ccccc3O2)cc1 (stereo not given)	-5.7	13.7	1.3	2416	0.0
COC(=O)c1cc(C(=O)NNC(=O)c2ccc3c(c2)OCO3)cc([N+](=O)[O-])c1	-11.0	2.8	-3.2	3000	-0.5
COc1ccc(Br)c(C(=O)OCc2cc(=O)oc3cc(C)ccc23)c1	-2.1	86.4*	-0.6	4243	0.3
COc1nc(N)c(S(=O)(=O)c2ccc(C)cc2)cc1C#N	-0.3	-20.4	-1.4	19122*	1.1
CCc1nc2c(OCc3ccc(C(=O)N(C)C)cc3)cccn2c1N(C)C(=O)Nc1ccccc1OC	6.6	.	-1.2	2900	0.5
Cc1cccc(NC(=O)c2sc3nc(-c4ccccc4)cn3c2C)n1	1.8	-7.5	5.0	12530	2.0
COc1ccc(CCNC(=O)c2nonc2N)cc1OC	3.6	-11.9	1.3	20897*	1.8
COc1ccc(N(Cc2cc(=O)[nH]c3ccccc23)C(=O)c2ccco2)cc1	0.5	2.7	-2.8	20241*	?
O=C(c1cccs1)N1C[C@@H](O)[C@H](n2cc(-c3ccc(F)cc3)nn2)C[C@@H]1c1ccc(Cl)cc1	-1.5	5.2	-3.2	2938	-0.6
COc1ccc(S(=O)(=O)N(C)C[C@@H]2OCc3cnnn3CCCC(=O)N([C@@H](C)CO)C[C@H]2C)cc1	-0.2	7.3	-4.3	3454	0.1
CCC(OC(=O)CCc1nc2ccccc2[nH]c1=O)C(=O)c1ccccc1 (stereo not given)	-7.8	4.1	-4.0	17407*	-2.7
COc1ccc(CC2CCOC2=O)cc1 (stereo not given)	9.5	-1.0	-8.7	20533*	4.9
CS(=O)(=O)N(CC(=O)N1CCOCC1)c1ccc2c(c1)OCO2	-7.2	5.2	0.2	3082	0.0
COCOCCn1cc(CN2CCS(=O)(=O)N(Cc3ccc(-c4ccc(OC)cc4)cc3)C(C)C2=O)nn1 (stereo not given)	4.9	0.5	-1.9	3596	-0.7
O=c1c2cc(N3CCOCC3)ccc2[nH]c(=S)n1Cc1ccc(Cl)cc1	2.3	2.7	0.7	16514*	0.7
CC1(C)C2CCC1(C)C(NCC(O)COc1ccc(C#N)cc1)C2 (stereo not given)	-20.1	3.6	-0.1	3714	-11.4
C=CCn1cccc(/C=C/C(=O)c2ccc(C(C)(C)C)cc2)c1=S	-6.5	4.1	13.3	2571	29.9*
Cc1c(C(=O)NCc2ccccn2)sc2nc(-c3ccccc3)cn12	-4.6	4.2	-12.5	4195	0.2
COC(=O)c1cc(C)sc1NC(=O)c1cccnc1	-9.7	1.2	-1.4	24838*	-7.2
COc1cc(OC)c(C2C(C(=O)Nc3ccc(C)cc3C)=C(C)Nc3ncnn32)cc1OC (stereo not given)	-0.7	1.2	-3.2	23198*	-0.2
Cc1csc2nc(O)c(C(=O)NC3CCCCC3)c(=O)n12	2.5	3.4	4.4	5457	1.1
CCOC(=O)C(CC)n1cnc2c(nnn2-c2ccc(OC)cc2)c1=O (stereo not given)	7.4	1.0	-10.0	17635*	7.0
CCCCOC(=O)Nc1ccc(S(=O)(=O)Nn2cnnc2)cc1	-20.0	1.1	-4.7	29599*	?
O=C(NCc1ccc(F)cc1F)[C@@H]1CCCN1C(=O)[C@@H]1CCCN1	8.9	.	-5.0	4230	0.1
COc1ccc(CN2C(=O)C(CC(=O)NCC3CCCCC3)CC(C(=O)N3CCOCC3)=C2C)cc1 (stereo not given)	1.0	1.6	1.9	3427	-0.2
